# Where “and” joins values, the source holds several entries; their conditions need not be identical. Equal entries are not always repeated. The whole screen tested about 16,000 compounds, of which about 2,600 (16%) were called active. Inconclusive results (about 20%) are left out. The call rests on the fitted dose curve; in most records, active means well fitted curve in the direction sought with a large enough effect; inconclusive means small, poorly fitted or top-dose-only effect, or effect the other way; inactive means no such curve, though single readings can be large or run the other way. Only a sample is shown.
# Biological target: Cytochrome P450 2D6 (Homo sapiens) (UniProt P10635)
# Sequence (P10635 whole entry, looked up): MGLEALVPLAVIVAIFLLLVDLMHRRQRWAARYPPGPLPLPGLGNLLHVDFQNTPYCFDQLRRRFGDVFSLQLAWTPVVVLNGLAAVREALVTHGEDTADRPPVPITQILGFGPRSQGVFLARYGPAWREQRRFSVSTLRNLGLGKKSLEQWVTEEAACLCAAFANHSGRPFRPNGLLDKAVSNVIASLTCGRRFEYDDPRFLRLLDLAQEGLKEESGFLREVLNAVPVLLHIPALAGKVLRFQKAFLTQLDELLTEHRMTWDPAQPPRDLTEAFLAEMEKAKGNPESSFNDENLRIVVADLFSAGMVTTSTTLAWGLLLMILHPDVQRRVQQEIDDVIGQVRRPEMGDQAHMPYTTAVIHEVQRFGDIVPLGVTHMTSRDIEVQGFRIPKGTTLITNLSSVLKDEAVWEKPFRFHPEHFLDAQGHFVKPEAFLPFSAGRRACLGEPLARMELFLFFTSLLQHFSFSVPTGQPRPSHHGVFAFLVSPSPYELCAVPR
# Assay: Cytochrome panel assay with activity outcomes
# Settings: recombinant CYP, pro-luciferin dealkylation, luminescence, p450-cyp2d6; series mostly up to 57.1 µM; activity, negative = inhibition: at the top concentration
# On the % scale 0 is the no-effect control and ±100 the full control effect.
SMILES,"activity, negative = inhibition",AC50
O=C(c1cnccn1)N1CCC2(CC1)CN(c1ccncc1)C2,-4.27% (inactive),–
Nc1nc(Br)c2ccccc2c1-c1ccc(F)cc1,-9.97% (inactive),–
c1ccc(CCc2nc(-c3ccccc3)no2)cc1,-18.9% (inactive),–
Cc1cc2c(cc1C)NC1=C(N2)O[C@H](c2c[nH]c3ccc(COc4ccccc4)cc23)C1=O,-9.09% [at 11.4 µM] (inactive),–
CCS(=O)(=O)N1CCC(C(=O)NCc2ccco2)CC1,0.127% (inactive),–
O=C(O)C1(Nc2ccc(Cl)cc2)CCCC1,7.94% [at 11.4 µM] (inactive),–
CCOc1ccc(-n2c(N)c(C(=O)NCc3cccnc3)sc2=S)cc1,-9.16% (inactive),–
CCN(CC)S(=O)(=O)c1ccc2c(c1)nc(SCC(=O)N1CCOCC1)n2-c1ccccc1OC,-5.25% (inactive),–
O=C(COc1ccccc1)Nc1ccc(-c2nnc(-c3ccco3)o2)cc1,-15.7% (inactive),–
O=C1[C@H]2[C@H]3[C@H](O)[C@H](O)C/C(=N/OC[C@@H](O)COCc4ccco4)[C@@H]3CC[C@@H]2C(=O)N1C1CCCCC1,7.51% [at 11.4 µM] (inactive),–
Nc1ccc(C(=O)NCC(=O)O)cc1,2.31% [at 25.6 µM] (inactive),–
O=C(Nc1cccc(F)c1)Nc1ccccn1,-28.3% (inactive),–
Cc1ccc(C(OC(=O)c2ccco2)C(=O)NC2CCCCC2)cc1 (centres undefined),-14.1% (inactive),–
CSc1nsc(SC)c1NC(=O)OCC1CCCO1 (centres undefined),-5.43% (inactive),–
Cc1[nH]c2c(C)ccc(C)c2c1CC(=O)O,-12.2% [at 11.4 µM] (inactive),–
Cc1cccc(N/C(N)=N/c2nc(C)cc(C)n2)c1,–,2.82 µM (active)
Cc1ccc2nc(-c3ccccc3)cc(C(=O)NCCCn3ccnc3)c2c1,–,5.01 µM (active)
C=CCN1CCc2cc(O)c(O)cc2[C@H](c2ccccc2)C1,–,0.398 µM (active)
COc1ccc(C(=O)[C@H](Br)[C@H](Br)C(=O)O)cc1,-14.6% [at 11.4 µM] (inactive),–
O=c1c(-c2nc3ccccc3s2)cccn1Cc1ccccc1,3.83% (inactive),–
C[C@H](NC(=O)c1ccc(Cl)c(Cl)c1)c1ccc(-c2ccccc2)cc1,-1.17% [at 11.4 µM] (inactive),–
CC(=O)N1CCC2(CC1)CCN(c1ccccn1)CC2,6.43% (inactive),–
CC(C)(C)c1ccc(C(=O)c2c[nH]c(C(=O)NCCCn3ccnc3)c2)cc1,–,5.01 µM (active)
CCn1c(-c2ccoc2C)n[nH]c1=S,4.15% (inactive),–
CO[C@]1(NC(=O)Cc2cccs2)C(=O)N2C(C(=O)O)=C(COC(N)=O)CS[C@H]21,0.942% [at 25.6 µM] (inactive),–

SMILES,"activity, negative = inhibition",AC50
COc1cccc(-n2ccnc2SCC(=O)Nc2nccs2)c1,–,12.6 µM (active)
CN1Cc2c(N)cccc2[C@H](c2ccccc2)C1,–,31.6 µM (active) and 6.31 µM (active)
CN1CCN(CCC=C2c3ccccc3Sc3ccc(S(=O)(=O)N(C)C)cc32)CC1,–,31.6 µM (active)
CN(C)S(=O)(=O)c1nc(Cl)c2[nH]cnc2n1,9.4% [at 11.4 µM] (inactive),–
CC(Oc1ccc(-c2ccccc2)c(F)c1)c1ccn(S(=O)(=O)c2ccc(Cl)cc2)n1 (centres undefined),-8.63% (inactive),–
Fc1ccc(Nc2ncncc2-c2ccoc2)cc1,-13.4% (inactive),–
Cc1cnc(CNc2nc(-c3ccc4c(c3)OCO4)nc3ccccc23)cn1,–,15.8 µM (active)
N#Cc1c(NC(=O)C2CC(c3ccccc3Cl)=NO2)sc2c1CCC2 (centres undefined),13% (inactive),–
COc1ccccc1CNc1cc(-c2cccc(C#N)c2)ncn1,-3.17% (inactive),–
O=C(NNS(=O)(=O)c1ccc(Cl)cc1)NC1CCCCC1,-0.568% (inactive),–
Cn1c(/C(C#N)=C(\O)c2ccc(S(=O)(=O)N3CCCCC3)cc2)nc2ccccc21,17.4% (inactive),–
COC(=O)C(NNc1ccccc1)(NC(=O)c1ccccc1F)C(F)(F)F (centres undefined),-16.1% (inactive),–
NCc1ccccc1CC(=O)N[C@@H]1C(=O)N2C(C(=O)O)=C(CSc3nnnn3CC(=O)O)CS[C@@H]12,5.45% [at 25.6 µM] (inactive),–
COc1ccc(Nc2cc(C(=O)NCCCN3CCN(C)CC3)c3ccccc3n2)cc1,-17.4% (inactive),–
O=C(COC(=O)c1cccnc1Cl)c1ccccc1,-6.36% (inactive),–
CCC/C=C(\CCC)C(NC(=O)c1ccc(C(F)(F)F)cc1)c1ccc(C(F)(F)F)cc1 (centres undefined),0.53% (inactive),–
CCn1c(C)c(C)c2cc(C(=O)Nc3cccc(Cl)c3)ccc21,-26.9% (inactive),–
O=C1[C@H]2O[C@@H]2[C@@H](O)[C@H]2[C@H]1CCn1c(=O)n(Cc3cc4c(cc3Cl)OCO4)c(=O)n12,-11.5% [at 11.4 µM] (inactive),–
Cc1ncc(CSC(=N)N)n1Cc1ccccc1,-11.5% [at 11.4 µM] (inactive),–
O=C(c1cnccn1)N1CCC2(CC1)CN(Cc1cc(C(F)(F)F)cc(C(F)(F)F)c1)C2,–,0.398 µM (active)
C/C(CC(=O)NCc1ccco1)=N\NC(=O)Cc1ccc(Cl)cc1,-4.76% (inactive),–
Cc1noc(COc2ccc(OCc3nc(C)no3)cc2)n1,-22.9% (inactive),–
COc1ccc2nccc(SCC(=O)O)c2c1,-10.3% [at 11.4 µM] (inactive),–
CCCCOC(=O)CSCC(=O)Nc1cc(C)on1,14.5% (inactive),–
c1csc(CNc2ncncc2-c2ccc3c(c2)OCO3)c1,–,10 µM (active)

SMILES,"activity, negative = inhibition",AC50
COc1ccc2c(c1)C(=O)N(CCc1ccc(S(=O)(=O)NC(=O)NC3CCCCC3)cc1)C(=O)C2(C)C,2.46% [at 25.6 µM] (inactive),–
Cc1ccc(-n2c(C)cc(C(=O)CSc3n[nH]c(N)n3)c2C)cc1,-0.813% (inactive),–
CC(C)(O)C#Cc1ccc(C(=O)NCc2cccs2)s1,–,22.4 µM (active)
Cc1noc(C)c1C(=O)N1CCC[C@@]2(CCN(C(=O)Nc3cccc(F)c3)C2)C1,1.31% (inactive),–
COc1cc(OC)c(NC(=S)Nc2cccc(C(C)=O)c2)cc1Cl,–,15.8 µM (active)
O=c1c(Cl)c(N2CCN(S(=O)(=O)c3ccc(F)cc3)CC2)cnn1-c1cccc(Cl)c1,0.0421% (inactive),–
COc1ccc(NC(=O)CN2CCN(CC(=O)Nc3ccccc3Cl)CC2)cc1,-13.4% (inactive),–
O=C1Oc2ccccc2C2(O)C3CCCCCC3C12 (centres undefined),-17.5% (inactive),–
O=C(Cc1ccccc1)Nc1nc(=O)c2ccccc2s1,-7.22% (inactive),–
CSc1nc(C)c2c(n1)N(c1ccc(C(F)(F)F)cc1)CC2,7.98% (inactive),–
Nc1ncnc2c1ncn2[C@@H]1CCCO1,-11.8% (inactive),–
Cc1noc(C)c1C(=O)N1CCC2(CCN(Cc3ccccc3)CC2)CC1,-1.81% (inactive),–
COc1cc(C(=O)Oc2ccccc2/C=N/NC(=O)c2ccc(C)cc2)cc(OC)c1OC,38% (inactive),–
CCN1CCCC1CNC(=O)CCNC(=O)c1cc(OC)c(OC)c(OC)c1 (centres undefined),12.3% (inactive),–
COc1ccccc1C1=NOC(COC(=O)c2ccc3ccccc3n2)C1 (centres undefined),-15.5% (inactive),–
COC(=O)c1ccc(NC(=S)NC2CCCCC2)cc1,–,15.8 µM (active)
C=CCn1c(SCC(=O)Nc2c(C)n(C)n(-c3ccccc3)c2=O)nc2sc(C)c(-c3ccccc3)c2c1=O,-3.94% (inactive),–
O=C(O)c1cc2c(cc1S(=O)(=O)O)[C@H]1[C@@H]([C@H]3[C@H]2[C@@]2(Cl)C(Cl)=C(Cl)[C@]3(Cl)C2(Cl)Cl)[C@]2(Cl)C(Cl)=C(Cl)[C@@]1(Cl)C2(Cl)Cl,-3.51% [at 11.4 µM] (inactive),–
N#CCCn1c(=O)c(CCc2ccccc2)nc2cnc(Oc3ccccc3)nc21,-1.17% (inactive),–
COc1ccc(CNc2ncncc2-c2ccccc2C)c(OC)c1,–,12.6 µM (active)
O=C(CCn1nc(-c2ccc(Cl)cc2)ccc1=O)NCc1ccccn1,-5.6% (inactive),–
CC(C)NC(=O)N1CC[C@@]2(CCCN(S(C)(=O)=O)C2)C1,-3.82% (inactive),–
CC(=O)SCC[N+](C)(C)C,-1.14% (inactive),–
C[C@@H]1C(=O)N(C)C(=O)c2nc[nH]c21,7.62% (inactive),–
Cc1cc(NC(=O)c2c([N+](=O)[O-])c(C)nn2C)no1,16.4% (inactive),–

SMILES,"activity, negative = inhibition",AC50
CC(C)Cn1c(SCC(=O)c2c(N)n(C)c(=O)n(C)c2=O)nc2ccccc21,-5.6% (inactive),–
CC(CC(=O)O)(CC(=O)O)c1ccccc1,11.2% [at 11.4 µM] (inactive),–
COc1cccc(/C=N/n2nnc3c(cnn3-c3ccccc3)c2=O)c1,11% (inactive),–
COc1ccc2c3c([nH]c2c1)[C@H]1C[C@@H]2[C@@H](C[C@@H](O)[C@H](OC)[C@H]2C(=O)O)CN1CC3,7.15% [at 11.4 µM] (inactive),–
O=C(c1ccc(CN2CCc3ccccc3C2)cc1)N1CCc2ccccc2C1,–,2 µM (active)
Nc1nc2c(c(=O)[nH]1)N(C=O)[C@H](CNc1ccc(C(=O)N[C@@H](CCC(=O)O)C(=O)O)cc1)CN2,2.81% [at 25.6 µM] (inactive),–
CC1CCCC(n2c(=S)[nH]c3ccccc3c2=O)C1C (centres undefined),-26.2% (inactive),–
COC(=O)[C@@H]1C[C@H]1[C@@H](NC(=O)c1ccccc1)c1ccccc1,-12% (inactive),–
Cn1cc(-c2nc3cnc(Oc4ccccc4)nc3n(C)c2=O)c2ccccc21,6.63% (inactive),–
CC1=C(C(=O)OCc2ccccc2)C(c2ccc(Cl)cc2)NC(=O)N1CCCCCC(=O)O (centres undefined),-13.2% (inactive),–
Cc1ccccc1OCC(O)Cn1c(NCc2ccccc2)nc2c1c(=O)[nH]c(=O)n2C (centres undefined),-3.75% (inactive),–
CCC(C)(C)n1nnnc1C(C(C)C)N(Cc1ccco1)Cc1cc2cc3c(cc2[nH]c1=O)OCO3 (centres undefined),–,14.1 µM (active)
CN(C)C(=O)c1ccc(-c2cncnc2N2CCNCC2)cc1,–,7.94 µM (active)
C[C@]12CC[C@H]3c4ccc(O)cc4CC[C@@H]3[C@H]1CC[C@@H]2OC(=O)CCC1CCCC1,1.36% [at 11.4 µM] (inactive),–
CC(C)NC(=O)/C(=N\O)c1ccccc1,10.4% (inactive),–
O=[N+]([O-])c1ccc(N2CCN(Cc3ccccc3)CC2)c(S(=O)(=O)N2CCOCC2)c1,-18.2% (inactive),–
C[C@@H]1NCC[C@H](CC(=O)O)[C@H]1CC(=O)O,5.62% [at 11.4 µM] (inactive),–
CC(C)(C)NC(=O)C(c1ccccn1)N(C(=O)C1CSC(=O)C1)c1ccc(F)cc1 (centres undefined),-21.8% (inactive),–
COc1ccc2[nH]c3c(NCCCN4CCCC4=O)ncnc3c2c1,-9.24% (inactive),–
CN(C)C(=O)c1ccc(-c2ccc3ncnc(N4CCC(C(=O)O)CC4)c3c2)cc1,2.88% (inactive),–
CCC(=O)OCc1c(C(F)(F)F)nn(C)c1Sc1ccc(F)cc1,-17.1% (inactive),–
CN(C)C(=C(C#N)C#N)N1CCN(c2ccc(Cl)c(Cl)c2)CC1,–,1.12 µM (active)
O=c1c(-c2cc(F)cc(F)c2)nc2cnc(N3CCNCC3)nc2n1C1CC1,-10.9% (inactive),–
O=C1NCCN1Cc1cccc(Cl)c1,2.96% (inactive),–
